Among the data in PubChem BioAssay (NCATS) are Potency, max response and outcome values, retold here.

Where “and” joins values, the source holds several entries; their conditions need not be identical. Equal values may be shown once. Results filed as inconclusive are left out. Where a structure was tested more than once in an assay, its records may differ in their call. A number with no mark means an inactive call. Calls of active or inactive are those of the source. The call rests on the fitted dose curve; in most records, active means well fitted inhibition curve with a large enough effect; inconclusive means small, poorly fitted or top-dose-only effect; inactive means flat fitted curve, though single readings scatter.

For one test, the system named is HB3. The test is described as follows: qHTS profiling for inhibitors of Plasmodium falciparum proliferation (AID 504749).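 Further: 0% = DMSO vehicle and full inhibition = artemisinin control.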 The following applies: P. falciparum in erythrocytes, SYBR Green DNA, 72 h; series mostly up to 28.7 µM. An outline of the steps: (§1)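 Each compound contacts P. falciparum-infected red blood cells for 72 h at 37 C; lysis buffer (Tris, EDTA, saponin, Triton X, SYBR Green I) is added and fluorescence measured next morning; values normalized to controls.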
For orientation: qHTS replaces the single test concentration by a dilution series.

Another test relates to ICS. The test is described as above. The following applies: P. falciparum in erythrocytes, SYBR Green DNA, 72 h; series mostly up to 28.7 µM. An outline of the steps:
as §1

The next test deals with JCK. Described as above. The following applies: P. falciparum in erythrocytes, SYBR Green DNA, 72 h; series mostly up to 28.7 µM. An outline of the steps:
as §1

A further test relates to N140. The description is as above. The following applies: P. falciparum in erythrocytes, SYBR Green DNA, 72 h; series mostly up to 28.7 µM. An outline of the steps: as §1
For another test, the system named is P93_24. Described as above. The following applies: P. falciparum in erythrocytes, SYBR Green DNA, 72 h; series mostly up to 28.7 µM. The essentials: as §1
The test system of the next test is P94_40. The description is as above. The following applies: P. falciparum in erythrocytes, SYBR Green DNA, 72 h; series mostly up to 28.7 µM. The essentials: as §1
The test system of a further test is PAD. Described as above. The following applies: P. falciparum in erythrocytes, SYBR Green DNA, 72 h; series mostly up to 28.7 µM. An outline of the steps:
as §1

For another test, the system named is PC15. The test is described as above. The following applies: P. falciparum in erythrocytes, SYBR Green DNA, 72 h; series mostly up to 28.7 µM. The essentials:
as §1

The next test concerns PC26. The test is described as above. The following applies: P. falciparum in erythrocytes, SYBR Green DNA, 72 h; series mostly up to 28.7 µM. An outline of the steps:
as §1

The subject of another test is PC49. The test is described as above. The following applies: P. falciparum in erythrocytes, SYBR Green DNA, 72 h; series mostly up to 28.7 µM. The essentials: as §1
In the next test the test system is SC27B. The test is described as above. The following applies: P. falciparum in erythrocytes, SYBR Green DNA, 72 h; series mostly up to 28.7 µM. The essentials: as §1
Another test relates to TAB109. Described as above. The following applies: P. falciparum in erythrocytes, SYBR Green DNA, 72 h; series mostly up to 28.7 µM. An outline of the steps:
as §1

A further test has as its system TAB113. The test is described as above. The following applies: P. falciparum in erythrocytes, SYBR Green DNA, 72 h; series mostly up to 28.7 µM. The essentials:
as §1

Another test has as its system TAB165. The test is described as above. The following applies: P. falciparum in erythrocytes, SYBR Green DNA, 72 h; series mostly up to 28.7 µM. An outline of the steps: as §1
The test system of another test is W2. The description is as above. The following applies: P. falciparum in erythrocytes, SYBR Green DNA, 72 h; series mostly up to 28.7 µM. The essentials: as §1
In a further test the test system is CRL-7250. The test is described as follows: Cytotoxic Profiling of Annotated Libraries Using Quantitative High-Throughput Screening (AID 1296008). Further: potency means the concentration at half of the fitted maximal effect. On max response: on the % scale 0 is the no-effect control and ±100 the full control effect. The following applies: Five cell lines viability, CellTiter-Glo ATP luminescence, 48-72 h; max response: active compounds read low. An outline of the steps:
(§2)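 Cells exposed to compounds for 48 or 72 hr at 37 degrees Celsius. Viability read as ATP-coupled luminescence with CellTiter-Glo after 10 min at room temperature.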
A general note: In ATP-based viability assays light output follows the ATP content of the culture.

A further test has as its system HEK293. The test is described as above. The following applies: Five cell lines viability, CellTiter-Glo ATP luminescence, 48-72 h; max response: active compounds read low. An outline of the steps: as §2
For the next test, the system named is HaCat. The description is as above. The following applies: Five cell lines viability, CellTiter-Glo ATP luminescence, 48-72 h; max response: active compounds read low. An outline of the steps: as §2
In a further test the test system is KB-3-1. The test is described as above. The following applies: Five cell lines viability, CellTiter-Glo ATP luminescence, 48-72 h; max response: active compounds read low. An outline of the steps: as §2
Another test relates to NIH3T3. The test is described as above. The following applies: Five cell lines viability, CellTiter-Glo ATP luminescence, 48-72 h; max response: active compounds read low. The essentials: as §2
Further: nearly all actives have a fitted effect of over 60% in size.

For the molecule `Cc1cc(C(C)(C)C)c(O)c(C)c1CC1=NCCN1`, the Potency entry with HB3, with ICS, in the test with JCK, in the test with N140, in the test with P93_24 and with P94_40 was “inactive” each time. Besides, the Potency result in the test on PAD, with PC15, in the test with PC26, in the test on PC49, with SC27B and in the test with TAB109 was “inactive” each time. Also, the Potency result in the test on TAB113, with TAB165 and in the test with W2 was “inactive” in each case. Further, the max response was 4.59% and 1.76% with CRL-7250; -3.25% with HEK293; -9.17% and -0.1% in the test with HaCat; 1.72% and -15.7% in the test with KB-3-1; 3.71% in the test on NIH3T3. Further, the call in the test with CRL-7250, with HaCat and in the test on NIH3T3 was inactive. Moreover, the Potency in the test on HEK293 is 9.35 µM (active).
Consider `C[C@H]1c2cccc(O)c2C(O)=C2C(=O)[C@]3(O)C(O)=C(C(N)=O)C(=O)[C@@H](N(C)C)[C@@H]3[C@@H](O)[C@@H]21`, for which the max response in the test with CRL-7250 is -2.19%; with HEK293, -8.48%; with KB-3-1, 10.8% and -8.7%; in the test on NIH3T3, 1.59%. For the same molecule, the molecule was called inactive with CRL-7250, with HaCat and in the test on NIH3T3.
Consider `CC(C)(Oc1ccc(C2CC2(Cl)Cl)cc1)C(=O)O` (stereo not given), for which the Potency entry in the test with HB3, in the test on ICS, with JCK, in the test with N140, in the test with P93_24 and in the test with P94_40 was “inactive” each time. Further, the Potency entry in the test on PAD, with PC26, in the test with PC49, in the test on SC27B, with TAB109 and with TAB113 was “inactive” throughout. For the same molecule, the Potency entry in the test on TAB165 and in the test on W2 was “inactive” in each case. For the same molecule, the max response in the test with CRL-7250 is -2.5%; in the test with HEK293, -10.2%; with HaCat it was -0.292%. Also, the call in the test on CRL-7250, in the test on HaCat, in the test with KB-3-1 and with NIH3T3 was inactive.
`CC(C)(C)C(=O)Oc1ccc(S(=O)(=O)Nc2ccccc2C(=O)NCC(=O)O)cc1`: the Potency entry in the test on HB3, with ICS, in the test with JCK, with N140, in the test on P93_24 and with P94_40 was “inactive” each time. Besides, the Potency entry in the test with PAD, in the test with PC15, with PC26, in the test on PC49, in the test on SC27B and in the test on TAB109 was “inactive” each time. In addition, the Potency entry with TAB113, in the test on TAB165 and in the test on W2 was “inactive” in each case. Also, the max response in the test with CRL-7250 was 4.89%; with HEK293, -6.47%; in the test with HaCat, -9.37%; in the test with KB-3-1, -8.85%; with NIH3T3, -7.41% and -3.91%. For the same molecule, the outcome in the test with CRL-7250, in the test on HEK293, with HaCat and in the test with KB-3-1 was inactive.
As for `CN(C)c1nc(N(C)C)nc(N(C)C)n1`, the Potency entry in the test on HB3, with ICS, in the test with JCK, with N140, in the test on P93_24 and in the test with P94_40 was “inactive” in each case. Moreover, the Potency entry in the test with PAD, in the test with PC15, in the test with PC26, in the test on PC49, in the test on SC27B and in the test on TAB109 was “inactive” throughout. Besides, the Potency entry in the test with TAB113, in the test with TAB165 and in the test with W2 was “inactive” throughout. The max response with CRL-7250 is -4.79%; in the test on HEK293, -4.81% and -7.03%; with HaCat, -7.57% and -4.4%; in the test on KB-3-1, 0.844% and 0.45%; in the test with NIH3T3 it was 1.4% and 1.9%. The outcome with CRL-7250 was inactive.
On to `NC(=O)NO`, for which the Potency entry in the test with HB3, in the test with ICS, in the test with JCK, in the test with N140, in the test on P93_24 and in the test with P94_40 was “inactive” throughout. Further, the Potency result with PAD, in the test on PC15, with PC26, with PC49, in the test with SC27B and in the test with TAB109 was “inactive” throughout. Also, the Potency result in the test with TAB113, in the test on TAB165 and with W2 was “inactive” in each case. Moreover, the Potency in the test on CRL-7250 was 13.2 µM (active); in the test with HEK293, 0.0526 µM (active); in the test with KB-3-1 it was 6.62 µM (active); in the test on NIH3T3, 18.7 µM (active). Also, the max response with HEK293 was 4.27%; with HaCat, -18.6%; in the test with KB-3-1 it was 2.92%; in the test on NIH3T3, 2.15%.
For the molecule `NC12CC3CC(CC(C3)C1)C2`, the Potency result in the test on HB3, in the test with ICS, in the test on N140, in the test on P93_24, in the test with P94_40 and in the test with PAD was “inactive” each time. Further, the Potency entry with PC26, in the test on PC49, in the test with SC27B, in the test with TAB109, in the test on TAB113 and in the test with TAB165 was “inactive” throughout. In addition, the Potency result in the test with W2 is “inactive”. Besides, the call with CRL-7250, in the test with HEK293, in the test on HaCat and in the test with NIH3T3 was inactive. Also, the max response in the test on HEK293 is 1.92%; in the test on HaCat, 3.56%; in the test with KB-3-1 it was 5.54% and 19.1%; with NIH3T3, 1.39%.
`O=C(c1ccc(F)cc1)C1CCN(CCn2c(=O)[nH]c3ccccc3c2=O)CC1`: the Potency entry with HB3, in the test with ICS, in the test with JCK, in the test on N140, with P93_24 and in the test with PAD was “inactive” in each case. The Potency result in the test with PC15, with PC26, in the test on PC49, in the test on SC27B, in the test on TAB109 and in the test on TAB113 was “inactive” in each case. Besides, the Potency entry in the test on TAB165 was “inactive”. The max response is -21.4% and 4.56% with CRL-7250; -0.877% and -3.18% in the test on HEK293; -0.754% and -2.78% and -3.98% in the test with HaCat; -2.16% and 6.29% with KB-3-1. Also, the result in the test with CRL-7250 and in the test with NIH3T3 was inactive.
On to `COc1ccc(C2CNC(=O)C2)cc1OC1CCCC1` (stereo not given), for which the max response was -1.68% in the test on CRL-7250; 0.111% in the test with HEK293; -13.7% in the test on HaCat; 0.0275% and -1.99% in the test on KB-3-1; -5.87% in the test with NIH3T3. The outcome in the test with CRL-7250, in the test on HEK293, with HaCat and in the test on NIH3T3 was inactive.
For the molecule `NCCS(=O)(=O)O`, the Potency result in the test with HB3, in the test with ICS, in the test with JCK, with N140, in the test on P93_24 and in the test on P94_40 was “inactive” in each case. In addition, the Potency result in the test with PAD, with PC15, with PC26, with PC49, with SC27B and in the test on TAB109 was “inactive” throughout. For the same molecule, the Potency entry in the test on TAB113 and with TAB165 was “inactive” throughout. In addition, the max response with CRL-7250 is -1.77% and -3.17%; in the test with HEK293 it was -1.38%; with KB-3-1 it was 9.43%; with NIH3T3 it was 0.192%. Also, the molecule was classed as inactive with HEK293, in the test on HaCat and in the test with NIH3T3.
